# Compound activity deposited in PubChem BioAssay by Broad Institute.
# ROS inducer – ROS inducers in U2OS cancer cells, primary screen, cell-based, H2DCF-DA fluorescence | U2OS ROS induction | ROS induction (% of piperlongumine), % at 10 µM | actives 2% (n = 46,000); in the data active means ROS induction above about 79%, passing the limit was not always enough;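 further: 0% = DMSO vehicle median and 100% = reference compound median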
# YB-1 expr inh – inhibitors of YB-1 gene expression, primary screen, cell-based, fluorescence; U2OS, qRT-PCR YB-1 vs CDIP delta delta Cp, 16 h; active compounds read high; zero = DMSO, each unit about twofold; delta delta Cp (YB-1 minus CDIP) (test concentration not listed); actives 0.37% (n = 30,000);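 active means delta delta Cp rounded down to an integer at or above 3, about 3 SD of DMSO wells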;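 further: higher means less YB-1 transcript or more CDIP transcript relative to DMSO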
# Numbers without * were called inactive; . = not tested or not shown. The list is not random: actives were taken first. Their share in the collection is about 2.3%.
SMILES,ROS inducer,YB-1 expr inh
C[C@@H]1CN([C@H](C)CO)C(=O)c2cccc(NC(=O)CCCCCC(=O)Nc3ccccc3N)c2O[C@@H]1CN(C)Cc1ccc(Oc2ccccc2)cc1,9,-0.25
Nc1ncnc(Sc2nc3ccccc3s2)c1[N+](=O)[O-],100*,.
C[C@@H]1CCCCO[C@@H](CN(C)C(=O)NC2CCCCC2)[C@@H](C)CN([C@H](C)CO)C(=O)c2cc(NC(=O)Nc3cccc4ccccc34)ccc2O1,139*,-0.88
CSc1cccc(NC(=O)c2cnn3ccccc23)c1,5,.
C[C@H]1CN([C@@H](C)CO)C(=O)c2cc(NC(=O)Nc3ccc(F)cc3)ccc2O[C@H]1CN(C)C(=O)NC1CCCCC1,-4,0.065
N#CC1=C(N)N(c2sc3c(c2C#N)CCCC3)C2=C(CCC2)C1(C(F)(F)F)C(F)(F)F,205*,.
C[C@H]1CN([C@@H](C)CO)C(=O)Cc2cc(NC(=O)NC3CCCCC3)ccc2O[C@H]1CN(C)C(=O)NC1CCCCC1,-9,0.11
CC(C)NC(=O)Nc1cccc2c1O[C@H](CN(C)C(=O)NC(C)C)[C@H](C)CN([C@H](C)CO)C2=O,-2,-0.052
COCCOC(=O)N1C(=O)[C@@]2(c3cc(C#CC4=CCCCC4)ccc31)[C@H](C(N)=O)[C@H]1C(=O)O[C@H](c3ccccc3)[C@H](c3ccccc3)N1[C@@H]2c1ccccc1OCCO,138*,-0.033
C[C@@H]1CN([C@H](C)CO)C(=O)c2cccc(NC(=O)c3cnccn3)c2O[C@@H]1CN(C)Cc1ccc(Oc2ccccc2)cc1,7,-0.096
C[C@H]1CN([C@@H](C)CO)C(=O)Cc2cc(NS(C)(=O)=O)ccc2O[C@H]1CN(C)Cc1ccc(C(=O)Nc2ccccc2N)cc1,2,-0.43
COc1ccc([Si](C)(C)[C@@H]2[C@@H](CCn3cc(CCO)nn3)O[C@]3(C(=O)N(Cc4cccc(N5CCOC5=O)c4)c4ccccc43)[C@H]2C)cc1,116*,-0.089
C[C@@H]1CCCCO[C@@H](CN(C)C(=O)Nc2ccc(F)cc2)[C@@H](C)CN([C@H](C)CO)C(=O)c2cc(NC(=O)C3CCCCC3)ccc2O1,32,-0.089
CCN1/C(=C\C(=S)Nc2ccccc2)Sc2ccccc21,66,-0.084
CC(C)(C)Cc1nc(C2(c3ccc(Cl)cc3Cl)CC2)no1,1,.
C[C@@H]1CN([C@H](C)CO)C(=O)c2cccc(NC(=O)Nc3ccccc3)c2O[C@H]1CN(C)CC1CC1,7,-0.64
CC1CC[C@]2(C(=O)OC3OC(COC4OC(CO)C(O)C(O)C4O)C(O)C(O)C3O)CC[C@]3(C(=O)O)C(=CCC4[C@@]5(C)CC[C@H](OC6OC(C)C(O)C(O)C6O)C(C)(C)C5CC[C@]43C)C2C1C (some centres not stated),11,0.76
COCCOC(=O)N1C(=O)[C@@]2(c3cc(C#CC4(O)CCCCCC4)ccc31)[C@H](C(N)=O)[C@H]1C(=O)O[C@H](c3ccccc3)[C@H](c3ccccc3)N1[C@@H]2c1ccccc1OCCO,31,-0.23
C[C@@H]1CN([C@H](C)CO)C(=O)Cc2cc(NC(=O)Nc3cccc4ccccc34)ccc2O[C@H]1CN(C)CC1CC1,-7,0.29
COc1ccc([Si](C)(C)[C@@H]2[C@@H](CCO)O[C@]3(C(=O)N(Cc4ccc(N5CCOC5=O)cc4)c4ccccc43)[C@H]2C)cc1,240*,-0.051
C[C@@H]1CN([C@H](C)CO)C(=O)CCCn2cc(nn2)CO[C@@H]1CN(C)S(=O)(=O)c1cccs1,89*,-0.34
CC(C)NC(=O)N(C)C[C@@H]1OCCCC[C@@H](C)Oc2ccc(NS(=O)(=O)c3ccc(Cl)cc3)cc2C(=O)N([C@H](C)CO)C[C@@H]1C,11,0.066
CC1=C2CCC(C(=O)O)=CC2C(C(C)C)CC1 (configuration not stated),-7,0.62
C[C@H](CO)N1C[C@H](C)[C@H](CN(C)S(=O)(=O)c2ccc(F)cc2)Oc2ncc(-c3cccc(C(F)(F)F)c3)cc2C1=O,116*,-0.064
C[C@H](CO)N1C[C@H](C)[C@H](CN(C)C(=O)Nc2ccccc2)Oc2c(NC(=O)Nc3ccc(F)cc3)cccc2C1=O,0,3*
SMILES,ROS inducer,YB-1 expr inh
Cc1noc(C)c1NC(=O)N(C)C[C@@H]1Oc2c(NC(=O)c3ccc(-c4nccs4)cc3)cccc2C(=O)N([C@H](C)CO)C[C@H]1C,-4,0.23
C=CCNC(=O)[C@H]1[C@@H]2C(=O)O[C@@H](c3ccccc3)[C@@H](c3ccccc3)N2[C@@H](c2ccccc2OCCO)[C@]12C(=O)Nc1ccc(C#CC3(O)CCCCCC3)cc12,102*,-0.2
CC(=O)N1c2ccccc2C(C)(c2ccccc2)CC1(C)C (configuration not stated),27,-0.15
Cc1csc2sc(-c3ccnc(SCC(=O)c4ccccc4)n3)c(C)c12,21,0.17
Cc1noc(C)c1S(=O)(=O)Nc1ccc2c(c1)CC(=O)N([C@H](C)CO)C[C@@H](C)[C@@H](CN(C)S(=O)(=O)c1c(C)noc1C)O2,-2,-0.17
COCCOC(=O)N1C(=O)[C@@]2(c3cc(C#CCC(C(=O)OC)C(=O)OC)ccc31)[C@H](c1ccc(O)cc1)N1[C@H](c3ccccc3)[C@H](c3ccccc3)OC(=O)[C@H]1[C@@H]2C(=O)N1CCc2cc(OC)c(OC)cc2C1,41,-0.11
C[C@H](CO)N1C[C@H](C)[C@H](CN(C)Cc2ccncc2)Oc2ccc(NC(=O)Nc3ccccc3)cc2C1=O,4,0.063
C[C@@H]1CCCCO[C@H](CN(C)C(=O)Nc2cccc3ccccc23)[C@@H](C)CN([C@H](C)CO)C(=O)c2cc(NC(=O)C3CCCCC3)ccc2O1,22,0.011
COc1ccc2c(c1)c(C(=O)ON1C(=O)CCC1=O)c(C)n2C1CC1,-2,3.8*
COc1ccc([Si](C)(C)[C@H]2[C@H](CCn3cc(CCO)nn3)O[C@@]3(C(=O)N(Cc4cccc(N5CCOC5=O)c4)c4ccccc43)[C@@H]2C)cc1,107*,0.4
O=c1cc(N2CCOCC2)oc2c(-c3ccccc3)cccc12,85*,0.11
N=C(N)c1cc(C(F)(F)F)cc(C(F)(F)F)c1,-15,-0.27
COc1ccc(C2C(C(=O)Nc3cc(OC)c(Cl)cc3OC)=C(C)Nc3ncnn32)c(OC)c1 (configuration not stated),136*,.
COc1ccc(S(=O)(=O)NCc2cn3ccccc3n2)cc1F,-5,.
COc1ccc(C#Cc2ccc3c(c2)[C@]2(C(=O)N3)[C@H](C(=O)N3CCN(c4ncccn4)CC3)[C@H]3C(=O)O[C@H](c4ccccc4)[C@H](c4ccccc4)N3[C@@H]2c2ccccc2OCCO)cc1,28,0.29
COC(=O)C1=COC(OC2OC(CO)C(O)C(O)C2O)C2C1C=CC2(O)CO (configuration not stated),-12,0.81
Cc1noc(C)c1NC(=O)Nc1ccc2c(c1)CC(=O)N([C@@H](C)CO)C[C@H](C)[C@H](CN(C)S(=O)(=O)c1cccs1)O2,12,-0.18
C[C@@H]1CN([C@@H](C)CO)C(=O)c2cccc(NC(=O)Nc3ccccc3)c2O[C@@H]1CN(C)Cc1ccc(-c2ccccc2)cc1,82*,1.1
C[C@H]1CN([C@@H](C)CO)C(=O)Cc2cc(NC(=O)C3CCCCC3)ccc2O[C@@H]1CN(C)Cc1ccc2c(c1)OCO2,-3,0.18
C=CCN1C(=O)[C@@]2(O[C@@H](CCn3cc(CCO)nn3)[C@H]([Si](C)(C)c3ccc(OC)cc3)[C@H]2C)c2cc(N3CCOC3=O)ccc21,45,0.38
O=C(CCCCC(=O)N/N=C/c1cc(O)ccc1O)NO,-3,0.34
COc1cc(NC(=O)COc2ccccc2[N+](=O)[O-])ccc1NC(=O)c1cccs1,132*,.
COc1ccc(NC(=O)Nc2ccc3c(c2)C(=O)N([C@@H](C)CO)C[C@H](C)[C@@H](CN(C)CC2CCCCC2)O3)cc1,5,0.54
C[C@H](CO)N1C[C@H](C)[C@@H](CN(C)Cc2ccc(-c3ccccc3)cc2)Oc2ccc(NC(=O)Cc3cn(C)c4ccccc34)cc2C1=O,199*,0.045
